# From PubChem BioAssay (NCATS)
# Records with an inconclusive call do not appear. Entries that show only a call come without a potency. Calls of active or inactive are those of the source. The call rests on the fitted dose curve; in most records, active means well fitted inhibition curve with a large enough effect; inconclusive means small, poorly fitted or top-dose-only effect; inactive means flat fitted curve, though single readings scatter.
# Biological target: Glutathione peroxidase 1 (Homo sapiens) (UniProt P07203)
# Assay: Primary qHTS Assay for Inhibitors of Recombinant Selenoprotein Glutathione Peroxidase 1 (GPX1) (AID 1845191); further: nearly all actives have a fitted effect of over 65% in size
# Conditions: recombinant GPX1, GR-coupled NADPH fluorescence, 15 min; series mostly up to 48.8 µM
# Excerpt: Assay Provider: Elias S.J. Arner MD PhD.
# Department of Medical Biochemistry and Biophysics
# Karolinska Institutet, Solna, Stockholm, Sweden
# Selenoprotein glutathione peroxidases (GPX), like the ubiquitously expressed GPX1 and the ferroptosis modulator GPX4, enact their antioxidant activities by reducing hydroperoxides using glutathione. […] GPX1 and GPX4 inhibitors have thus shown promise as anti-cancer agents. Existing inhibitors are often promiscuous, or modulate GPX activity only indirectly, so novel direct inhibitors identified through screening against GPX1 and GPX4 could be valuable. Here, we developed optimized glutathione reductase (GR)-coupled GPX assays for the biochemical high-throughput screen (HTS) of almost 12,000 compounds with known mechanisms of action. Initial hits were triaged using a GR counter-screen, assessed for isoform specificity using a separate GPX2 assay, and were assessed for general selenocysteine-targeting activity using a thioredoxin reductase (TXNRD1) assay. With this suite of assays, we identified novel GPX1/GPX2- and GPX4-specific inhibitors and can here present a validated pipeline for future discovery research for selenoprotein-targeting agents.
# SEQUENCE No. (e.g., 1, 2, 3, etc.); […] (e.g., Cells, Incubation, Reagent, etc.); VALUE; DESCRIPTION.
# 1; Reagent 1; 3 uL; GPx1 enzyme or no enzyme control in 1536-well, black, solid Greiner assay plate.
# 2; Compound; 25 nL; Kalypsis pin tool (Wako USA) equipped with a 1536-well pin head.
# 3; Incubation; 30 min; room temperature.
# 4; Reagent 2; 1 uL; 10 nM GPX1, 1 mM GSH, 0.5 mM CHP, 0.5 mM NADPH, 100 nM GR, 0.01% BSA substrate
# 5; Detection; Fluorescence; ViewLux microplate reader, excitation 340 nm and emission 450 nm.
# 6; Incubation; 15 min; room temperature.
# 7; Detection; Fluorescence; ViewLux microplate reader, excitation 340 nm and emission 450 nm.
# NOTES (numbers refer to Sequence numbers above)
# 1. 3 uL of 16.66 nM GPX1 and 0.016% BSA in assay buffer (50 mM Tris-HCl, 2 mM EDTA (pH 7.5), 150 mM NaCl) was added to columns 3-48 of 1536-well assay plates using a BioRAPTR Flying Reagent Dispenser (Let's Go Robotics (LGR), Carlsbad, CA). A no-enzyme control (0.01% BSA in TES assay buffer) was added to columns 1-2.
# 2. 25 nL of test compounds and DMSO controls were added to each well with a pin tool (Kalypsys).
# 3. The assay plates were incubated for 30 minutes at room temperature.
# 4. 1 uL of master mix (500 nM glutathione reductase (GR), 5 mM reduced glutathione (GSH), 2.5 mM NADPH in assay buffer) was added. 1 uL of cumene hydroperoxide (CHP) ([2.5 mM] in 50% EtOH) was then added within 5 minutes to initiate the reaction. Final concentrations were: 10 nM GPX1, 1 mM GSH, 0.5 mM CHP, 0.5 mM NADPH, 100 nM GR, 0.01% BSA.
# 5. Initial fluorescence readout (t=0) at 340/450 nm was measured using a ViewLux multimodal detector (PerkinElmer, Waltham, MA).
# 7. Endpoint fluorescence readout (t=15) at 340/450 nm was measured 15 min after room temperature incubation.
# Chain of Glutathione peroxidase 1 (Homo sapiens) (P07203 whole entry, looked up): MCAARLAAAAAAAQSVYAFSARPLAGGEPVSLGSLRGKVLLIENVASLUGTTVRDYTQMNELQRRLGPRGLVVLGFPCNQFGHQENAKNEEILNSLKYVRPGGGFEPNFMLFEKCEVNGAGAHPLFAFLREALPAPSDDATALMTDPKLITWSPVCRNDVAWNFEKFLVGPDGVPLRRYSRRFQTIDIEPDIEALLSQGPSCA
row,Structure (SMILES),Potency
1,C[C@H]1C[C@H]2[C@@H]3CCC4=CC(=O)C=C[C@]4(C)[C@@]3(F)[C@@H](O)C[C@]2(C)[C@@]1(O)C(=O)COP(=O)(O)O,inactive
2,CCOC(=O)c1ccc(N(C)c2csc(-c3ccccc3)n2)cc1,inactive
3,COc1cc([C@@H]2Oc3c(OC)cc(CCCO)cc3[C@@H]2CO[C@@H]2O[C@H](CO)[C@@H](O)[C@H](O)[C@H]2O)ccc1O,inactive
4,C[C@@H]1O[C@@H](O[C@H]2[C@H](O[C@H]3[C@H](O[C@H]4CC[C@@]5(C)C(CC[C@]6(C)C5CC=C5[C@@H]7CC(C)(C(=O)O)C[C@@H](O)[C@]7(C)CC[C@]56C)[C@@]4(C)CO)O[C@H](C(=O)O)[C@@H](O)[C@@H]3O)O[C@H](CO)[C@H](O)[C@@H]2O)[C@H](O)[C@H](O)[C@H]1O (stereo not given in full),inactive
5,CC(=O)[C@@H]1CC[C@]2(C(=O)O)CC[C@]3(C)C(CCC4[C@@]5(C)CC[C@H](O)C(C)(C)C5CC[C@]43C)C12 (stereo not given in full),inactive
6,O=C(NN1CCCCC1)c1nn(-c2ccc(Cl)cc2Cl)c(-c2ccc(C#Cc3ccc(C(F)(F)F)cc3)s2)c1CNS(=O)(=O)N1CCCC1,inactive
7,CCCn1cnc2c(NCc3ccccc3)nc(N[C@H](CC)CO)nc21,inactive
8,CC1(C)O[C@]23C[C@H]1C[C@H](OC(=O)c1ccoc1)[C@]2(C)[C@@H](OC(=O)c1ccoc1)CCC3(C)O (stereo not given in full),inactive
9,CC(=O)O[C@@H]1[C@H]2[C@@H](OC(=O)c3ccccc3)[C@@H](C)C[C@]2(O)[C@H](OC(C)=O)[C@@]2(C)[C@@H]3CC(C)(C)C(=O)[C@]3(OC(C)=O)C[C@@]12C,inactive
10,CC1=CCC(C(C)(C)O)CC1 (stereo not given),inactive
11,CCCCNC(=O)[C@@H]1Cc2ccccc2N1C(=O)[C@@H](N)CC,inactive
12,CC1CCC2C(C(=O)O)=CC3C(O)C(C)(C)CC123 (stereo not given),inactive
13,CCOC(=O)N1CCC(NCCNC(=O)c2ccccc2C)CC1,inactive
14,CC1CCC2(C(=O)OC3OC(COC4OC(CO)C(O)C(O)C4O)C(O)C(O)C3O)CCC3(C)C(=CCC4C5(C)CCC(O)C(C)(C(=O)O)C5CCC43C)C2C1(C)O (stereo not given),inactive
15,CC(=O)Oc1c(C)cc(OCC(O)CNC(C)C)c(C)c1C (stereo not given),inactive
16,CC(C)C(C#N)O[C@@H]1O[C@H](CO[C@@H]2OC[C@](O)(CO)[C@H]2O)[C@@H](O)[C@H](O)[C@H]1O (stereo not given in full),inactive
17,COc1cc(C2OCC3C(c4ccc(OC5OC(CO)C(O)C(O)C5O)c(OC)c4)OCC23)ccc1O (stereo not given),inactive
18,C[C@@H]1CCN(C(=O)CC#N)C[C@@H]1N(C)c1ncnc2[nH]ccc12,inactive
19,CC(NC(=O)CC(=O)O)c1nc2ccccc2c(=O)[nH]1 (stereo not given),inactive
20,COc1ccc(C(OC2OC(CO)C(O)C(O)C2O)C(C)O)cc1 (stereo not given),inactive

row,Structure (SMILES),Potency
1,Cc1cc(C)c(S(=O)(=O)N(Cc2ccc(-c3cccc(S(C)(=O)=O)c3)cc2)Cc2ccc(C(F)(F)F)o2)c(C)c1,inactive
2,CC(C)(OC1OC(CO)C(O)C(O)C1O)C1CCC(O)(CO)C2CC(O)C(C)(O)C2C1 (stereo not given),inactive
3,Cc1nn(C)c2c1C(c1ccc(C(F)(F)F)cc1)C(C#N)=C(N)O2 (stereo not given),inactive
4,COc1c2c(c(C)c3c1C(=O)OC3)OC1(C)CC(O)C3(O)C(C)(C)OC(=O)CCC3(C)C1C2 (stereo not given),inactive
5,COC(=O)C1C(CC(C)=O)C=CC(O)C12Oc1cc(C)cc(O)c1C2=O (stereo not given),inactive
6,CCCCCCCCCCCCCC[n+]1ccc(C)cc1,inactive
7,C(#Cc1cccc(CN2CCOCC2)c1)CCN1CCCCC1,inactive
8,C/C(=C\CCC(C(=O)O)C1CCC2(C)C3=C(CCC12C)C1(C)CCC(=O)C(C)(C)C1CC3)C(=O)O (stereo not given),inactive
9,CC(/C=C/C1(O)C(C)CC(O)CC1(C)C)OC1OC(CO)C(O)C(O)C1O (stereo not given),inactive
10,CC(=O)O[C@H]1C[C@@H]2[C@]3(CC[C@]4(C)[C@@H](C5(C)CCC(C(C)(C)O)O5)[C@@H](O)C[C@@]24C)C[C@@]32CC[C@H](O[C@@H]3OC[C@@H](O)[C@H](O)[C@H]3O)C(C)(C)[C@H]12 (stereo not given in full),inactive
11,O=c1ccn(C2OC(CO)C(O)C2O)c(=O)[nH]1 (stereo not given),inactive
12,C=C(C)C(=O)O[C@H]1C[C@@](C)(OC(C)=O)[C@@]2(O)CC[C@@](C)(O)[C@H](OC(C)=O)[C@@]23OC(=O)C(COC)=C13,inactive
13,C=C1CCC2C(C)(CO[C@@H]3O[C@H](CO)[C@@H](O)[C@H](O)[C@H]3O)C(O)CCC2(C)C1C(=O)CC1=CCOC1=O (stereo not given in full),inactive
14,COC(=O)C12C(=O)C(C)=C(O)C1(C)C(C)=CC1C34CCC(OC3=O)C(C)(C)C4CCC12C (stereo not given),inactive
15,CC(C)[C@H]1CCC(CO)=C[C@@H]1/C=C(\CO)C(=O)O,inactive
16,CCN[C@@H]1C[C@H](N)[C@@H](O[C@H]2OC(CN)=CC[C@H]2N)[C@H](O)[C@H]1O[C@H]1OC[C@](C)(O)[C@H](NC)[C@H]1O,inactive
17,O=S(=O)(NC1CCNCC1)c1cc(S(=O)(=O)c2ccccc2)ccc1C(F)(F)F,inactive
18,CC1=CC2(O)/C=C/C(C)(O)CC(O)/C=C/C(=O)OC23C(=O)NC(CC(C)C)C3C1C (stereo not given),inactive
19,O=C(O[C@H]1[C@@H]2C=CO[C@@H](O[C@@H]3O[C@H](CO)[C@@H](O)[C@H](O)[C@H]3O)[C@@H]2[C@@]2(CO)O[C@@H]12)c1ccc(O)c(O)c1,inactive
20,CCC1CC2C(C)=CC3CCCCC3C2(C)C2(OC(=O)C(C)(O)OC2=O)O1 (stereo not given),inactive
